# Experimental data from PubChem BioAssay (NCATS).
# Where “and” joins values, the source holds several entries; their conditions need not be identical. Equal values may be shown once. Values without a mark were called inactive. Records with an inconclusive call do not appear. Entries that show only a call come without a potency. The source holds several records for some structures; these can differ, active in one and inactive in another. Calls of active or inactive are those of the source. Unless noted, calls follow the shape of the dose curve; as a rule, active = well fitted curve in the direction sought with a large enough effect; inconclusive = small, poorly fitted or top-dose-only effect, or another doubt; inactive = no such curve, though single readings can be large; an effect the other way counts as inactive or inconclusive.
# Tests used:
# [1] = system: CAOV3; assay: Primary qHTS to identify gynecologic anti-cancer compounds using libraries of approved drugs and bioactive compounds (AID 1345084); conditions: Gynecologic cancer cell panel viability, ATPlite luminescence, 48 h; series mostly up to 57.5 µM; also: nearly all actives have a fitted effect of over 55% in size; also: potency is read from the fitted curve at half-maximal effect
# Outline: (§1)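 Cells, 1,000 per well, plated 16 h, then exposed 48 h at 37 C to compounds. Viability by ATPlite luminescence after 15 min at room temperature.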
# [2] = system: CASKI; assay: as above; conditions: Gynecologic cancer cell panel viability, ATPlite luminescence, 48 h; series mostly up to 57.5 µM
# Outline: as §1
# [3] = system: Es-2; assay: as above; conditions: Gynecologic cancer cell panel viability, ATPlite luminescence, 48 h; series mostly up to 57.5 µM
# Outline: as §1
# [4] = system: HeLa; assay: as above; conditions: Gynecologic cancer cell panel viability, ATPlite luminescence, 48 h; series mostly up to 57.5 µM
# Outline: as §1
# [5] = system: Hek293T; assay: as above; conditions: Gynecologic cancer cell panel viability, ATPlite luminescence, 48 h, control line for the selectivity index; series mostly up to 57.5 µM
# Outline: as §1
# [6] = system: OV90; assay: as above; conditions: Gynecologic cancer cell panel viability, ATPlite luminescence, 48 h; series mostly up to 57.5 µM
# Outline: as §1
# [7] = system: PA-1; assay: as above; conditions: Gynecologic cancer cell panel viability, ATPlite luminescence, 48 h; series mostly up to 57.5 µM
# Outline: as §1
# [8] = system: SKOV3; assay: as above; conditions: Gynecologic cancer cell panel viability, ATPlite luminescence, 48 h; series mostly up to 57.5 µM
# Outline: as §1
# [9] = system: Tov-21-G; assay: as above; conditions: Gynecologic cancer cell panel viability, ATPlite luminescence, 48 h; series mostly up to 57.5 µM
# Outline: as §1
# [10] = system: Tov112D; assay: as above; conditions: Gynecologic cancer cell panel viability, ATPlite luminescence, 48 h; series mostly up to 57.5 µM
# Outline: as §1
# [11] = Drug repurposing screens with cells derived from glioblastoma tumor samples (AID 1345199); conditions: GBM patient neurospheres viability, ATP luminescence, 48 h; also: nearly all actives have a fitted effect of over 40% in size; also: potency is read from the fitted curve at half-maximal effect
# Outline: (§2)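 Primary testing used CD133+ neurospheres from four GBM patients, seven concentrations, 48 h exposure and ATP-based viability; confirmation added three slower-growing patient lines.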
# [12] = system: astro; assay: as above; conditions: viability, ATP luminescence, 48 h; series mostly up to 45.9 µM
# Outline: as §2
# [13] = qHTS assay for small molecule activators of the human pregnane X receptor (PXR) signaling pathway (AID 720659; call rule not given here)
# [14] = system: JEG-3; assay: Primary qHTS to identify gynecologic anti-cancer compounds using libraries of approved drugs and bioactive compounds (AID 1345084); conditions: Gynecologic cancer cell panel viability, ATPlite luminescence, 48 h; series mostly up to 57.5 µM; also: nearly all actives have a fitted effect of over 55% in size; also: potency is read from the fitted curve at half-maximal effect
# Outline: as §1
# [15] = qHTS assay to identify inhibitors of the type 1 interferon - major histocompatibility complex class I in skeletal muscle: Counter screen cell viability and HiBit confirmation (AID 1347412); conditions: iHSKM muscle cells + IFN-b, HiBiT or CellTiter-Glo, 24 h; Potency: HiBiT; Viability, at 45.9 µM (top of the series); also: potency is read from the fitted curve at half-maximal effect; nearly all actives have a fitted effect of over 60% in size
# Outline: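 Myoblasts (C25cl48, HLA-B HiBiT) seeded in medium without dexamethasone, IFN-b 4 ng/ml added except unstimulated columns; 1 hr later compounds pinned (12-pt 1:3, top 46 uM final). Incubated 24 hrs, lysed 10 min, luminescence measured.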
# [16] = molecular target: Nuclear receptor subfamily 1 group I member 2 (Rattus norvegicus) (UniProt Q9R1A7); assay: qHTS assay for small molecule activators of the rat pregnane X receptor (rPXR) signaling pathway (AID 651751; call rule not given here); conditions: rPXR reporter cells, luciferase (One-Glo), 24 h
# Chain of Nuclear receptor subfamily 1 group I member 2 (Rattus norvegicus) (Q9R1A7 whole entry, looked up): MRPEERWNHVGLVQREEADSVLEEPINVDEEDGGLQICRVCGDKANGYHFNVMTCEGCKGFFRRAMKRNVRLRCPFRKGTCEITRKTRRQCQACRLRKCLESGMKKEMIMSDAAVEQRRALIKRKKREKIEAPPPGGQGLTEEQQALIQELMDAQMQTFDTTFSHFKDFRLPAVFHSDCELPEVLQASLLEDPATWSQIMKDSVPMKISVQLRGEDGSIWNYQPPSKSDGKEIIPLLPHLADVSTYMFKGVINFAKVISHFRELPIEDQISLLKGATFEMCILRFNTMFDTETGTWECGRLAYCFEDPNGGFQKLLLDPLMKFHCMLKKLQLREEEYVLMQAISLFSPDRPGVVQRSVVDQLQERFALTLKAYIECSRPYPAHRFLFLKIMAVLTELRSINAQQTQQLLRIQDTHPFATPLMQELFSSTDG
# [17] = at 45.9 µM (top of the series), tumour line B
# [18] = at 45.9 µM (top of the series), tumour line D
# [19] = at 46 µM (top of the series), tumour line A
smiles,measurement,setting,value
OCCOc1ccccc1,Potency,[1],inactive
same,Potency,[2],inactive
same,Potency,[3],inactive
same,Potency,[4],inactive
same,Potency,[5],inactive
same,Potency,[6],inactive
same,Potency,[7],inactive
same,Potency,[8],inactive
same,Potency,[9],inactive
same,Potency,[10],inactive
same,"activity, negative = cell killing",[11]; [17],3.03% and -11.2%
same,"activity, negative = cell killing",[11]; [18],-21.5% and 1.35%
same,"activity, negative = cell killing",[11]; [19],-19.1%
same,Potency,[12],inactive
same,outcome,[13],inactive
CCC(C(N)=O)N1CCCC1=O (centres undefined),Potency,[1],inactive
same,Potency,[2],inactive
same,Potency,[3],inactive
same,Potency,[4],inactive
same,Potency,[5],inactive
same,Potency,[14],inactive
same,Potency,[6],inactive
same,Potency,[7],inactive
same,Potency,[9],inactive
same,Potency,[10],inactive
same,"activity, negative = cell killing",[11]; [17],-7.31%
same,"activity, negative = cell killing",[11]; [18],-6.8%
same,"activity, negative = cell killing",[11]; [19],-24.9%
C[C@@H]1O[C@@H](O[C@H]2C[C@@H](O)[C@]3(CO)[C@H]4[C@H](O)C[C@]5(C)[C@@H](C6=CC(=O)OC6)CC[C@]5(O)[C@@H]4CC[C@]3(O)C2)[C@H](O)[C@H](O)[C@H]1O,Potency,[1],251 nM (active) and 199 nM (active)
same,Potency,[2],562 nM (active) and 794 nM (active)
same,Potency,[3],316 nM (active) and 141 nM (active)
same,Potency,[4],224 nM (active) and 158 nM (active)
same,Potency,[5],282 nM (active) and 178 nM (active)
same,Potency,[6],447 nM (active) and 794 nM (active)
same,Potency,[7],316 nM (active) and 141 nM (active)
same,Potency,[8],251 nM (active) and 158 nM (active)
same,Potency,[9],251 nM (active) and 141 nM (active)
same,Potency,[10],89.1 nM (active) and 100 nM (active)
same,Potency,[11]; tumour line A,0.158 µM (active)
same,Potency,[11]; tumour line B,0.112 µM (active)
same,Potency,[11]; tumour line D,0.398 µM (active)
same,Potency,[15],70.1 nM (active) and 55.7 nM (active)
same,max response,[16],0.133%
same,outcome,[13],inactive
CC(C)(C)CC(C)(C)c1ccc(O)cc1,Potency,[1],inactive
same,Potency,[2],inactive
same,Potency,[3],inactive
same,Potency,[4],inactive
same,Potency,[5],inactive
same,Potency,[6],inactive
same,Potency,[7],inactive
same,Potency,[8],inactive
same,Potency,[9],inactive
same,Potency,[10],inactive
same,"activity, negative = cell killing",[11]; [18],-15%
same,Potency,[11]; tumour line B,44.7 µM (active)
same,Potency,[11]; tumour line D,63.1 µM (active)
same,max response,[16],-11.1%
CC(CCc1ccccc1)NC(C)C(O)c1ccc(O)cc1 (centres undefined),Potency,[1],inactive
same,Potency,[2],inactive
same,Potency,[3],inactive
same,Potency,[4],inactive
same,Potency,[5],inactive
same,Potency,[14],inactive
same,Potency,[8],inactive
same,Potency,[9],inactive
same,Potency,[10],inactive
same,"activity, negative = cell killing",[11]; [17],-9.92%
same,"activity, negative = cell killing",[11]; [18],2.61%
same,Potency,[11]; tumour line A,14.1 µM (active)
same,Potency,[12],inactive
CC1NCCOC1c1ccccc1 (centres undefined),Potency,[2],inactive
same,Potency,[3],inactive
same,Potency,[4],inactive
same,Potency,[5],inactive
same,Potency,[14],inactive
same,Potency,[6],inactive
same,Potency,[7],inactive
same,Potency,[8],inactive
same,Potency,[9],inactive
same,Potency,[10],inactive
same,"activity, negative = cell killing",[11]; [17],-0.55%
same,"activity, negative = cell killing",[11]; [18],7.64%
same,"activity, negative = cell killing",[11]; [19],-23.4%
N[C@@H](Cc1ccc(N(CCCl)CCCl)cc1)C(=O)O,Potency,[4],inactive
same,Potency,[5],inactive
same,Potency,[8],inactive
same,Potency,[9],inactive
same,max response,[16],1.48% and 0.994%
